This is a sample that favours compounds with a hit; in the whole collection about 7.2% have one here.
Luciferase inh = Photinus pyralis luciferase inhibition | purified P. pyralis luciferase, luminescence, biochemical | P08659 | Potency, µM (titrated, usually from 115 µM), actives largely listed as inhibitors | 76,000 compounds, 2.5% hits; note: nearly all actives have a fitted effect of over 65% in size
Target sequence (P08659 whole entry, looked up): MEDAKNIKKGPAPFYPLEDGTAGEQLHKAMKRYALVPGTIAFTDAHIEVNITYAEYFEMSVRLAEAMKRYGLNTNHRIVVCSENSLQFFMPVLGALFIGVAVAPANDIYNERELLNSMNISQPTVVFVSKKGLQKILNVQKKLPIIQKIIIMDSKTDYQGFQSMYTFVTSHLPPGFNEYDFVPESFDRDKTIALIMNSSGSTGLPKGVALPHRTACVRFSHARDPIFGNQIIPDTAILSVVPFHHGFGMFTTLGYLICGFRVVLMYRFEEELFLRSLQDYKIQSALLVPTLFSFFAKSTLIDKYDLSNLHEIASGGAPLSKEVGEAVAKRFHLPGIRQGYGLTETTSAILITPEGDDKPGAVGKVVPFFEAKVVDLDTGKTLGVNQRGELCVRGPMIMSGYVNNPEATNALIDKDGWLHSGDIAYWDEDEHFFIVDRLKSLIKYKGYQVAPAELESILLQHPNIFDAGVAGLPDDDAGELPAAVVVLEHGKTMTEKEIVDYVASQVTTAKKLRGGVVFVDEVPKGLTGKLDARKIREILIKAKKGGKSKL
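Purified P. pyralis luciferase (10nM final) in 50mM Tris acetate pH 7.5, 10mM Mg acetate, 0.01% Tween-20, 0.05% BSA with 10uM D-luciferin and 10uM ATP. Compounds titrated qHTS. Luminescence imaged on CCD.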
NPR1 antag = human Npr1 receptor antagonism | P16066 | HEK293 hNpr1 GloSensor cGMP, ANP-stimulated luminescence | Potency, µM (series often up to 46.3 µM), hits mostly inhibitors | 76,000 compounds, 1.6% hits; calls by dose curve; note: nearly all actives have a fitted effect of over 60% in size
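HEK293 cells stably expressing human Npr1 and cGMP GloSensor pGS-40F, loaded 2 h with 2% GloSensor reagent, given compound 30 min at room temperature. Luminescence read before and 20 min after 0.1 nM hNppA.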
HEK cytotox = kills HEK 293 cells; HEK 293 viability, ATP luminescence (CellTiter-Glo), 48-72 h; Potency, µM (series often up to 115 µM), usual class: inhibitors; 94,000 compounds, 6.6% hits; note: nearly all actives have a fitted effect of over 60% in size
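HEK 293 cells at 250 cells/well were exposed to compounds by pintool transfer for 48 or 72 hr at 37 degree Celsius, 5% CO2. Viability was read as ATP-coupled luminescence with CellTiter-Glo after 10 min at room temperature.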
SNCA viab count = cell viability loss counter-screen; Potency, µM (doses to about 57.1 µM), usual class: cytotoxic; 150,000 compounds, 0.12% hits; HEK-293-SNCA-luc viability, GF-AFC fluorescence, 24 h; note: nearly all actives have a fitted effect of over 30% in size
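HEK-293-SNCA-luc cells (1500/well) plated 24 h, then exposed 24 h to a dilution series; GF-AFC added 30 min at 37C, fluorescence 405/540 nm; normalised to medium-only and DMSO wells, Hill fit.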
NIH3T3 tox = cytotoxic compounds in NIH 3T3 cells; Potency, µM (titrated, usually from 96.7 µM), actives largely listed as inhibitors; NIH 3T3 viability, CellTiter-Glo ATP luminescence, 48-72 h; 94,000 compounds, 4.3% hits; AID 1345082; note: nearly all actives have a fitted effect of over 55% in size
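Cytotoxicity is measured as loss of cellular ATP: NIH 3T3 cells (400/well) are exposed to compound for 48 or 72 hr at 37 °C, then CellTiter-Glo luminescence is imaged after 10 min at room temperature.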
SNCA expr inhib = reduces expression of the alpha-synuclein gene | HEK-293 SNCA-luciferase knock-in, luminescence, 24 h | Potency, µM (titrated, usually from 57.2 µM), usual class: inhibitors | 140,000 compounds, 0.17% hits; note: nearly all actives have a fitted effect of over 45% in size
Numbers stand for hits; ! = repeats disagree. Unless noted, calls come from the whole dose curve; as a rule, active = well fitted curve in the direction sought with a large enough effect; inconclusive = small, poorly fitted or top-dose-only effect, or another doubt; inactive = no such curve, though single readings can be large; an effect the other way counts as inactive or inconclusive.

Results for COCCCNC(=O)N1CCC(n2c(C)cnc2C2CCOCC2)CC1 ?
HEK cytotox: inactive; SNCA viab count: inactive; NIH3T3 tox: inactive; SNCA expr inhib: inactive

How did CCCCNC(=O)c1cccc2c1CCN2C(=O)Nc1ccc(C)cc1 do in these assays?
Luciferase inh: inconclusive; NPR1 antag: 1.41µM; HEK cytotox: inconclusive; SNCA viab count: inactive; NIH3T3 tox: inconclusive; SNCA expr inhib: inconclusive

How did Cn1ncc2c(C(=O)NCCCc3ccccc3)cc(-c3ccc([S+](C)(=O)[O-])cc3)nc21 do in these assays?
HEK cytotox: 50.1µM; SNCA viab count: inactive; NIH3T3 tox: inconclusive; SNCA expr inhib: inactive

How did C[C@@H](NC(=O)C1=C[C@@H](NC(=O)Nc2cccc(F)c2)[C@@H](O)[C@H](O)C1)C(N)=O do in these assays?
Luciferase inh: inactive; NPR1 antag: inactive; HEK cytotox: inactive; SNCA viab count: inactive; NIH3T3 tox: inactive; SNCA expr inhib: inactive

What do the screens show for `NCc1cccc(-c2ccc(OC(F)(F)F)cc2)c1`?
HEK cytotox: 40µM; SNCA viab count: inactive; NIH3T3 tox: 32µM; SNCA expr inhib: inactive

Results for Cn1cccc1CN1CCC2(C1)C(=O)Nc1ccccc12 (stereo unspecified) ?
Luciferase inh: inactive; NPR1 antag: inactive; HEK cytotox: inconclusive; SNCA viab count: inactive; NIH3T3 tox: 100µM; SNCA expr inhib: inactive

How did Cc1cc(C)cc(C(=O)N2CCN(c3cc(-c4ccc(Cl)cc4)[nH]n3)CC2)c1 do in these assays?
Luciferase inh: inactive; NPR1 antag: inconclusive; HEK cytotox: 40µM; SNCA viab count: inactive; NIH3T3 tox: 40µM; SNCA expr inhib: inconclusive

What do the screens show for `c1ccc(C2=NOC3(CCN(Cc4c[nH]c5ccccc45)CC3)C2)cc1`?
HEK cytotox: 44.7µM; SNCA viab count: inactive; NIH3T3 tox: inconclusive; SNCA expr inhib: inactive

How did CNC(=O)c1cc(C2CC2)nc2c1c(C1CCCN1C(=O)Nc1ccc(Cl)cc1)nn2C (stereo unspecified) do in these assays?
HEK cytotox: inactive; NIH3T3 tox: inactive

What do the screens show for `CCc1ccc(NC(=O)Cn2ccn3nc4c(c3c2=O)CC(C)CC4)cc1` (stereo unspecified)?
Luciferase inh: inactive; NPR1 antag: inactive; HEK cytotox: 45µM; SNCA viab count: inactive; NIH3T3 tox: inconclusive; SNCA expr inhib: inactive

Results for COc1ccc(C(=O)N2CCC(n3cc(-c4nc(-c5ccccc5)no4)nn3)C2)cc1OC (stereo unspecified) ?
Luciferase inh: inconclusive; NPR1 antag: inconclusive; HEK cytotox: inconclusive; SNCA viab count: inactive; NIH3T3 tox: inactive; SNCA expr inhib: inactive

Results for Cc1ccc(-c2ncc3c(n2)OCCN(c2ccccc2)C3=O)cc1F ?
Luciferase inh: inconclusive; NPR1 antag: 7.1µM; HEK cytotox: inconclusive; SNCA viab count: inactive; NIH3T3 tox: inconclusive; SNCA expr inhib: inconclusive

How did CC(C)N1C(=O)C2(CCCCC2)C1C(=O)NCCCN1CCCc2ccccc21 (stereo unspecified) do in these assays?
Luciferase inh: inactive; NPR1 antag: inactive; HEK cytotox: 79.4µM; SNCA viab count: inactive; NIH3T3 tox: inconclusive; SNCA expr inhib: inactive

How did COc1ccccc1-c1[nH]nc2ncc(-c3ccccc3O)nc12 do in these assays?
Luciferase inh: inactive; NPR1 antag: inactive; HEK cytotox: inconclusive; SNCA viab count: inconclusive; NIH3T3 tox: inconclusive; SNCA expr inhib: inactive

How did C=CCNC(=O)N[C@H]1CO[C@H]2[C@@H]1OC[C@@H]2Nc1nccc(-c2cccc(F)c2)n1 do in these assays?
Luciferase inh: inactive; NPR1 antag: inactive; HEK cytotox: inconclusive; SNCA viab count: inactive; NIH3T3 tox: inconclusive; SNCA expr inhib: inactive

How did CO[C@H]1C[C@@H](O)C12CCN(C(=O)CCc1ccc(-c3cccs3)o1)CC2 do in these assays?
Luciferase inh: inactive; NPR1 antag: inconclusive; HEK cytotox: 25.1µM; SNCA viab count: inconclusive; NIH3T3 tox: inconclusive; SNCA expr inhib: inactive

How did CO[C@H]1CN(C(C)C)[C@H]1C1CCN(C(=O)c2ccc(C#N)cc2)CC1 do in these assays?
HEK cytotox: inactive; SNCA viab count: inactive; NIH3T3 tox: inactive; SNCA expr inhib: inactive

Results for CC(=O)Nc1ccc(C(=O)N2Cc3ccccc3OC3(CCN(C(C)=O)CC3)C2)cc1 ?
HEK cytotox: inactive; SNCA viab count: inactive; NIH3T3 tox: inactive; SNCA expr inhib: inactive

How did COCC1CN(C(C)=O)CC12CCN(S(=O)(=O)c1cn(C)cn1)CC2 (stereo unspecified) do in these assays?
Luciferase inh: inactive; NPR1 antag: inactive; HEK cytotox: inactive; SNCA viab count: inconclusive; NIH3T3 tox: inactive; SNCA expr inhib: inactive

How did O=C(c1ccccc1F)N1CCn2c(nnc2C2CCNCC2)C1 do in these assays?
HEK cytotox: inactive; SNCA viab count: inactive; NIH3T3 tox: 28µM; SNCA expr inhib: inactive

What do the screens show for `O=C1CCN(C(=O)Nc2ccccc2F)CCCC(C(=O)NCc2ccncc2)CCN1` (stereo unspecified)?
Luciferase inh: inactive; NPR1 antag: inactive; HEK cytotox: inactive; SNCA viab count: inactive; NIH3T3 tox: inactive; SNCA expr inhib: inactive

How did Cc1c(C(=O)N2C[C@@H](C(=O)O)C[C@H](C(=O)NC3CC3)C2)sc2ccccc12 do in these assays?
Luciferase inh: inactive; NPR1 antag: inactive; HEK cytotox: inactive; SNCA viab count: inactive; NIH3T3 tox: inactive; SNCA expr inhib: inactive

How did CCOc1ccc(CN2CCCC(CO)(CCc3ccccc3)C2)cc1CO (stereo unspecified) do in these assays?
Luciferase inh: inactive; NPR1 antag: inactive; HEK cytotox: inconclusive; SNCA viab count: inactive; NIH3T3 tox: inconclusive; SNCA expr inhib: inactive

What do the screens show for `COCC(=O)NC[C@@H]1C=C(C)[C@H](Cc2nc3ccc(C(=O)OC)cc3[nH]2)C[C@H]1C(C)C`?
Luciferase inh: inactive; NPR1 antag: inactive; HEK cytotox: 63.1µM; SNCA viab count: inactive; NIH3T3 tox: 100µM; SNCA expr inhib: inactive

Results for COCC(=O)NC1CCCN(Cc2ccc(-c3cccc(OC)c3)cc2)C1 (stereo unspecified) ?
HEK cytotox: inconclusive; SNCA viab count: inactive; NIH3T3 tox: inconclusive; SNCA expr inhib: inactive

What do the screens show for `O=C1Cc2c(-c3cccc(N4CCOCC4)c3)n[nH]c2CN1CCOc1ccccc1`?
Luciferase inh: inactive; NPR1 antag: inactive; HEK cytotox: inconclusive; SNCA viab count: inactive; NIH3T3 tox: inconclusive; SNCA expr inhib: inactive

What do the screens show for `CCCc1cc(C(=O)N2CCCC(Cc3ccccc3F)(C(=O)OCC)C2)n(C)n1` (stereo unspecified)?
Luciferase inh: inactive; NPR1 antag: inactive; HEK cytotox: 17.8µM; SNCA viab count: inconclusive; NIH3T3 tox: inconclusive; SNCA expr inhib: inconclusive

Results for COCC1CN(C(C)=O)CC12CCN(Cc1cccc(Br)c1)CC2 (stereo unspecified) ?
Luciferase inh: inactive; NPR1 antag: inactive; HEK cytotox: 79.4µM; SNCA viab count: inactive; NIH3T3 tox: inactive; SNCA expr inhib: inactive

Source: PubChem BioAssay (National Center for Advancing Translational Sciences (NCATS))
